According to PubChem BioAssay (NCI):
Compounds without any hit were thinned out: in the full panel of roughly 79,000, 15% have a hit. Rule as the data show it: active = growth inhibition above about 70%; inactive = the rest.

Tests used:
[1] = NCI Yeast Anticancer Drug Screen. Data for the rad50 strain (AID 155);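 also: 0% = growth of vehicle-only cultures of the same strain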; conditions: S. cerevisiae rad50 strain growth inhibition; at 50.0 µM; hits give high values
Outline: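 Yeast carrying a defined DNA repair defect were exposed to test compounds, and growth was compared with vehicle-treated controls to give percent inhibition.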

[2] = NCI Yeast Anticancer Drug Screen. Data for the mec2-1 strain (AID 157); conditions: S. cerevisiae mec2-1 strain, at 50.0 µM, hits give high values
Outline: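 Cells of the genetically defined mec2-1 yeast strain are incubated with test compound. Inhibition of growth is calculated against vehicle-treated controls.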

[3] = NCI Yeast Anticancer Drug Screen. Data for the sgs1 mgt1 strain (AID 161);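 also: 0% = growth of cultures given vehicle only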; conditions: S. cerevisiae sgs1 mgt1 strain, at 50.0 µM, hits give high values
Outline: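 Test agents were incubated with a DNA-repair-mutant yeast strain. Growth was then read and compared against vehicle-treated controls.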

[4] = NCI Yeast Anticancer Drug Screen. Data for the cln2 rad14 strain (AID 165);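 also: 0% = growth equal to vehicle treated cultures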; conditions: S. cerevisiae cln2 rad14 strain, at 50.0 µM, hits give high values
Outline: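 The screen exposed genetically defined yeast (cln2 rad14) to test compounds and scored growth inhibition relative to vehicle-treated controls.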

[5] = NCI Yeast Anticancer Drug Screen. Data for the bub3 strain (AID 167); conditions: S. cerevisiae bub3 mutant strain, at 50.0 µM, hits give high values
Outline: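 Compounds were applied to a genetically altered yeast strain carrying a cell-cycle control defect. Growth inhibition was scored against vehicle-treated controls.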

[6] = NCI Yeast Anticancer Drug Screen. Data for the mlh1 rad18 strain (AID 175); conditions: S. cerevisiae mlh1 rad18 strain growth inhibition; at 50.0 µM; hits give high values
Outline: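 Compound-treated yeast growth, normalised to vehicle controls. Strain bears defined DNA repair mutations.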

Measured: growth inhibition

Nc1nc[n+](Cc2ccccc2)c2ncn(Cc3ccccc3)c12
inactive: [1] -5.6% | [2] -23.6% | [3] -11.2% | [4] -9.25% | [5] -14.7% | [6] 3.5%

CC1(C)C=Cc2c(ccc3[nH]c4occc4c(=O)c23)O1
inactive: [1] 23.4% | [2] -21.8% | [3] -16.8% | [4] 14.2% | [5] 11.4% | [6] -0.3%

CCc1c2c(cc3c1CC1(C3)Cc3cc4c(c(C(=O)OC)c3C1)CCCC4)CCCC2 (stereo not given)
inactive: [1] -18.8% | [2] -16.4% | [3] -20.8% | [4] 9.65% | [5] -14% | [6] -25.9%

c1ccc(N2CCCC2(c2ccccc2)c2ccccc2)cc1
inactive: [1] 29.1% | [2] 11.3% | [3] 47.1% | [4] -11.8% | [5] 22.9% | [6] 28.4%

CC(C)CCCC(C)C1CCC2C1CCC1C2CCC2(C)CCC(=O)CCC12C (stereo not given)
inactive: [1] 24.8% | [2] -2.85% | [3] -2.55% | [4] -17.8% | [5] 1.6% | [6] -4%

CCOP(=O)(OCC)C(Cc1cn(S(=O)(=O)c2ccc(C)cc2)cn1)C(=O)O (stereo not given)
inactive: [1] -14.2% | [2] 12.5% | [3] 5.9% | [4] 16.2% | [5] 21.4% | [6] -17.4%

O=C(Nc1ccn(C2OC(CO)C(O)C2O)c(=O)n1)Nc1ccn(C2OC(CO)C(O)C2O)c(=O)n1 (stereo not given)
inactive: [1] 22.5% | [2] -17.6% | [3] -4.95% | [4] -35.8% | [5] -1.2% | [6] 17.6%

COC(=O)C(N)CSCSC (stereo not given)
inactive: [1] -12.8% | [2] 13% | [3] 3.7% | [4] -44% | [5] -13.8% | [6] -5.65%

CCOC(=O)CCN1C(=O)C(=O)N(c2ccc(OC)cc2)C1=S
inactive: [1] -7% | [2] -6.6% | [3] 3.75% | [4] -57.1% | [5] 5% | [6] -5.6%

O=C(CCc1nnc2s/c(=C\c3ccccc3Cl)c(=O)n12)Nc1cc(Cl)ccc1Cl
inactive: [1] 2.9% | [2] -14.7% | [3] -36.8% | [4] -21.8% | [5] -4.8% | [6] -15.1%

CN(C)CCN(C)CC(C)(C)C(=O)/C=C/c1ccccc1
inactive: [1] -26% | [2] 2.55% | [3] -21.6% | [4] -5.95% | [5] -7.15% | [6] -15.4%

O=C(O)CC(O)(c1ccccc1C(=O)O)c1cccc2ccccc12 (stereo not given)
inactive: [1] -2.95% | [2] -4.05% | [3] 18.4% | [4] 25.2% | [5] -3.15% | [6] 22.3%

Cc1[nH]c2ccccc2c1C1Cc2ccccc2N1C(=O)/C=C/C=C/c1ccccc1 (stereo not given)
inactive: [1] 10.4% | [2] 24.7% | [3] -39.4% | [4] 38.5% | [5] 2.2% | [6] 15.2%

O=C1CCC(c2nc3ccccc3[nH]2)N1Cc1cccs1 (stereo not given)
inactive: [1] -29.4% | [2] -37.1% | [3] -10.2% | [4] -21.9% | [5] -6.85% | [6] -8.55%

O=C(CN1C(=O)c2ccccc2C1=O)NCC(=O)N(C(=O)NC1CCCCC1)C1CCCCC1
inactive: [1] 23.1% | [2] 2.3% | [3] 27.9% | [4] 11.8% | [5] -3.35% | [6] 5%

CCCCCCCCCCOC(=O)C(C)O (stereo not given)
inactive: [1] 8.4% | [2] 2.95% | [3] 5.35% | [4] 5.55% | [5] -16.3% | [6] -4.75%

CCN(CC)C(=O)c1c(-c2ccccc2)nc(-c2ccccc2)c(C(=O)N(CC)CC)c1Cl
inactive: [1] 42% | [2] 14.6% | [3] 21.6% | [4] 21.6% | [5] 1.05% | [6] 27.8%

Cn1c(=O)oc2cc(C(O)CN3CCN(Cc4ccccn4)CC3)c(Cl)cc21 (stereo not given)
inactive: [1] -19.6% | [2] 3.9% | [3] -4.5% | [4] 2.45% | [5] 6.25% | [6] 11.4%

Cc1cc(Oc2cnc(=O)[nH]c2)cs1
inactive: [1] 27.1% | [2] 22.4% | [3] 19.9% | [4] 1.7% | [5] 12% | [6] 10.9%

CC(=O)Nc1cc2c(cc1Cl)-c1ccc(Br)cc1C2
inactive: [1] 6.35% | [2] -12.8% | [3] -2.25% | [4] -23.4% | [5] 0.85% | [6] -19.7%
